# mHTT-CaM PPI inh – disrupts binding of mutant huntingtin to calmodulin | 190,000 compounds, 3.6% hits | AlphaScreen His-mHTT/GST-CaM binding, luminescence | P42858 | inhibition, % at 15 µM;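 further: 0% = both proteins with DMSO and 100% = one protein alone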
# Target sequence (P42858 whole entry, looked up, stated change not applied): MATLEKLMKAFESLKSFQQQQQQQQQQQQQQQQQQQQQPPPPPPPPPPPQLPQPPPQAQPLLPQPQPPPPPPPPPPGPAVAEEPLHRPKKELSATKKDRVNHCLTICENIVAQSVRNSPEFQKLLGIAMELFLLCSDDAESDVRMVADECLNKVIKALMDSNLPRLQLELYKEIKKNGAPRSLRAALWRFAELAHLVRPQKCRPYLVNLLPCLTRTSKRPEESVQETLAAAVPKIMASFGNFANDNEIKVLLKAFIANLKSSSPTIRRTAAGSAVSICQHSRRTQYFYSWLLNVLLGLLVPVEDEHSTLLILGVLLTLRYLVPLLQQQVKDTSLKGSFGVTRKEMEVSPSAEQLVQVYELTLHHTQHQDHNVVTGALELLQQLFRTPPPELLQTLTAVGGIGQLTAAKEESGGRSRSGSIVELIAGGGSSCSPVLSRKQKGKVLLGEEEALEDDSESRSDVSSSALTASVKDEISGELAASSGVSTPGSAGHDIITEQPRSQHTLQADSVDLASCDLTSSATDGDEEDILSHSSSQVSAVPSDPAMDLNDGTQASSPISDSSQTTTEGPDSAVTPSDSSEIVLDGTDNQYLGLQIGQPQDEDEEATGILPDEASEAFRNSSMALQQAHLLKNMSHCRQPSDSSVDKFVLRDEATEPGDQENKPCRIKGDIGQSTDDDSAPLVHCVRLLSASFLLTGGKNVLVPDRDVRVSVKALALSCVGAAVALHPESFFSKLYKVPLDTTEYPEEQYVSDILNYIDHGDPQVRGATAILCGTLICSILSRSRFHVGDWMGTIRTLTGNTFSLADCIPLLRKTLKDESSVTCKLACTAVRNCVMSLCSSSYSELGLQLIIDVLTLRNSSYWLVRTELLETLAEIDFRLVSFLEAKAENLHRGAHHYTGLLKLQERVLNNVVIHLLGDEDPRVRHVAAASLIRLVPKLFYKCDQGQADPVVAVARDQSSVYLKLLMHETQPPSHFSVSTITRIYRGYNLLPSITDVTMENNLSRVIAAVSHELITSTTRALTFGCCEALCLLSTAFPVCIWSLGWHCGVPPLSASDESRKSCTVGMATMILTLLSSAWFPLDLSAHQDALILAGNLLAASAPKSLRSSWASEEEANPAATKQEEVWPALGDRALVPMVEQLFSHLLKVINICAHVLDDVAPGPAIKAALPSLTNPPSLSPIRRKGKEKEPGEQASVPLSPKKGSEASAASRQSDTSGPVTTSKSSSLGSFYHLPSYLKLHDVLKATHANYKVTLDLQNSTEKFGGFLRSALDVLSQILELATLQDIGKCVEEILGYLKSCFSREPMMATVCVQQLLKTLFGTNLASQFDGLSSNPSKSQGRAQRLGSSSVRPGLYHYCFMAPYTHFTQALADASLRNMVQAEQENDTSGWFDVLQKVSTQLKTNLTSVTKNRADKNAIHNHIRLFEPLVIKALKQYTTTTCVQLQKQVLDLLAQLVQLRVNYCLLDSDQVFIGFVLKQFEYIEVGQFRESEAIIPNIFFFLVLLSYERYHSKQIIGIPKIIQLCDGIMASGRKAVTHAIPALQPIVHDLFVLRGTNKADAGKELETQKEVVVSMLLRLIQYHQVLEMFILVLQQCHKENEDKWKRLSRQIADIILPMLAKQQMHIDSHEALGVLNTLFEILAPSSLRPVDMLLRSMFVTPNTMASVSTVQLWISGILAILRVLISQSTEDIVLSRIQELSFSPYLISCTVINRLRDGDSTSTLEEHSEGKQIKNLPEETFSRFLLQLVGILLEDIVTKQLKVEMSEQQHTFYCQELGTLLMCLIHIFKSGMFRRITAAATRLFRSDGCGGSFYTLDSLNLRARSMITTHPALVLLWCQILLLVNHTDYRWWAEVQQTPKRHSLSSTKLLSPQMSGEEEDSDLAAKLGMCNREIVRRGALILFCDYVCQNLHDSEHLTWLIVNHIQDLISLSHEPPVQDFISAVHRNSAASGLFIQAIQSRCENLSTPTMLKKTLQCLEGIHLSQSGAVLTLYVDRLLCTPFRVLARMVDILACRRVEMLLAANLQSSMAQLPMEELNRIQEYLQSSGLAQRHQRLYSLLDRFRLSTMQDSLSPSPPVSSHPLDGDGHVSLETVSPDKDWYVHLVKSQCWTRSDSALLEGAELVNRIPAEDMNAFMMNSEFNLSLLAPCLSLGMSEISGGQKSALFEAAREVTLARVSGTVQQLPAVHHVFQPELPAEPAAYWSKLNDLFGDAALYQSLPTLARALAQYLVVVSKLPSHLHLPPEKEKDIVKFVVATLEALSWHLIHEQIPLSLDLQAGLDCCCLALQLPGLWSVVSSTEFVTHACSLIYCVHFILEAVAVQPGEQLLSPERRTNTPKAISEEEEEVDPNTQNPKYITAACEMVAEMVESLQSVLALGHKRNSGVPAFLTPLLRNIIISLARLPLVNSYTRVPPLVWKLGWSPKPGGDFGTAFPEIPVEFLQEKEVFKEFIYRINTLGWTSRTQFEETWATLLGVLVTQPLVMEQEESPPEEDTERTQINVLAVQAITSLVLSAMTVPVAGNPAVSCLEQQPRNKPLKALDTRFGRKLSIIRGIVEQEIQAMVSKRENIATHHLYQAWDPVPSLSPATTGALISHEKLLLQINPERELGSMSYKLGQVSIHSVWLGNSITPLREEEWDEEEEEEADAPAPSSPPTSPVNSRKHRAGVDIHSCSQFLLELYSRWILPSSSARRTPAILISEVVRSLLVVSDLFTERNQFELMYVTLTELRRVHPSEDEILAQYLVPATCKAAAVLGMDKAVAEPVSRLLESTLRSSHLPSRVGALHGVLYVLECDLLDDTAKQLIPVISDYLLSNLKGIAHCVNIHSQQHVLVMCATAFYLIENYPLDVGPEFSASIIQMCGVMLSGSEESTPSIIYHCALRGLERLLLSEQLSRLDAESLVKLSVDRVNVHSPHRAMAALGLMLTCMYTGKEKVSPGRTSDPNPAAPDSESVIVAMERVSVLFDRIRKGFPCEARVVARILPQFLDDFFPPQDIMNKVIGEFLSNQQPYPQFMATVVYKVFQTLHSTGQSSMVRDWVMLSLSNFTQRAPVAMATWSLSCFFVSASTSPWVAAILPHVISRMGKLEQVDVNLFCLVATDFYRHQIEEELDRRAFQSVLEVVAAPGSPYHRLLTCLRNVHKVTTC
# Pf apPOL inh – Pf-apPOL DNA polymerase inhibition; AID 1794808; 210,000 compounds, 0.25% hits; Recombinant Pf-apPOL, molecular beacon fluorescence, 1.5 h; inhibition, % at 10 µM
# Numbers without * were called inactive; nt = not tested or not shown; + = active, no number; ! = repeats disagree. Sampled rows, rich in hits. Any-hit rate of the full collection: about 3.5%. No stated cut-off is given here; in the data, active means inhibition above about 50%; inactive means the rest.
SMILES,mHTT-CaM PPI inh,Pf apPOL inh
CCCCCC1=CC(=O)C=C(OC)C1=O,nt,-7.8
COc1ccccc1NC(=O)c1c(NCc2ccc(OC)c(OC)c2)sc2c1CCC2,27.0,-14.7
COc1ccc(C(=O)O/N=C2\C=C(C(C)C)C(=O)C=C2C)cc1Br,+,2.7
CCCNC(=O)C1COC2(CCC(C)CC2)N1C(=O)c1ccc(F)cc1 (centres undefined),-4.5,-2.7
CCCN1CCN(c2ncc3c(n2)CCN(Cc2ccc(CC)cc2)C3)CC1,15.6,-4.1
COc1ccccc1CN1COc2ccc3c(c2C1)OC(=Cc1cc(OC)c(OC)c(OC)c1)C3=O,8.0,-17.2
O=C1NN(c2ccc(Cl)c(Cl)c2)C(=O)/C1=C/c1ccc(-c2ccc3c(c2)C(=O)OC3)o1,68.0*,3.3
CN(C)C1=NS(=O)(=O)c2ccccc21,-2.5,-2.0
O=C(c1cccnc1)N1CCCC(c2nc(-c3ccc(F)cc3)n[nH]2)C1 (centres undefined),-4.3,2.7
c1cncc(Cn2cccc2)c1,nt,-5.0
Cc1ccc(N2NC(=O)/C(=C\c3ccccc3OCC#N)C2=O)cc1Cl,78.0*,1.7
Oc1ccc(Oc2ncc(Cl)cc2Cl)cc1,-3.0,nt
CC(=O)NC1=NN(C(C)=O)C(c2ccccc2Cl)S1 (centres undefined),4.0,48.1
COc1ccc(SCC(=O)Nc2nc(-c3cccc([N+](=O)[O-])c3)cs2)cc1,-14.7,-7.0
COc1ncnc2c1C(c1cccc([N+](=O)[O-])c1)c1c(OC)ncnc1O2,7.0,-6.5
COc1cc(C=C2Oc3c(ccc4c3CN(c3ccc5c(c3)OCO5)CO4)C2=O)cc(OC)c1OC,59.1*,-1.4
N#CC1=C(N)C(C#N)(C#N)C(c2ccco2)C2=C1CCCC2 (centres undefined),11.7,nt
Cc1ccc2nc(NC(=O)C3CC(=O)N(CCc4c[nH]c5ccc(F)cc45)C3)sc2c1 (centres undefined),91.2*,-1.2
CCSc1ccccc1C(=O)Nc1cccc2ccc(-n3ccnc3)nc12,82.1*,-3.1
COc1ccc(-c2csc(/C(C#N)=C/c3ccc(OC)o3)n2)cc1,69.0*,-0.8
Clc1ccc(N2Cc3ccccc3C2)cc1Cl,87.0*,-2.0
CCn1c(CC2CCN(C(=O)c3nccc4ccccc34)C2)nc2cccnc21 (centres undefined),6.8,-4.5
O=C(CNC(=O)Cn1cnc2ccccc2c1=O)NCc1ccccn1,-8.0,-0.3
O=C(CC1CCCCC1)N1CCN(c2cc(-c3cccnc3)[nH]n2)CC1,6.7,-3.2
CC1=C(C(N)=O)C(c2ccco2)C(C#N)=C(SCC(=O)Nc2cccc(Cl)c2C)N1 (centres undefined),27.1,0.5
SMILES,mHTT-CaM PPI inh,Pf apPOL inh
CSc1c(C(=O)Nc2cccc(C)c2)ccc2c1C(=O)c1ccccc1C2=O,20.0,-3.4
CN(C)CC(O)Cn1c2ccc(Cl)cc2c2cc(Cl)ccc21 (centres undefined),60.1*,26.1
Cc1ccc(-n2nc(C)c3c2OC(N)=C(C#N)C3c2ccco2)cc1 (centres undefined),60.3*,-2.9
Cc1ccc(-c2nc(C(=O)NC3CCCC3)cs2)n1C,42.4,-0.4
Cc1ccc(C)c(C(=O)NCC2(c3ccccc3)CCCOCC2)c1 (centres undefined),11.8,-2.5
Cc1ccccc1C(=O)Nc1cccc(NC(=O)c2sc3ccccc3c2Cl)c1,-0.4,-7.5
COc1ccc(C(=O)N2CC3CC2CC3NS(=O)(=O)c2ccccc2)cc1OC (centres undefined),-0.5,-4.1
COc1cccc(CN2CCc3c(cc(C(=O)N(C)C)n3C)C2)c1,10.1,-3.2
Cc1ccc(C)c(S(=O)(=O)N=C2C=CC(=O)C=C2)c1,51.0*,-3.8
Cc1nc(-c2cccc(NC(=O)C(c3ccccc3)n3cccc3)c2)cs1 (centres undefined),67.0*,5.7
COc1ccc(C2SCCN2C(=O)c2cc3ccccc3oc2=O)cc1Br (centres undefined),-2.0,-6.1
COc1cc(OC)c(OC)cc1CNc1ccc(F)c(F)c1,36.3,-1.3
Cc1nccn1Cc1nc(C2CCCCC2)no1,-3.0,-2.5
CCc1cc(-c2[nH]ncc2-c2ccc([N+](=O)[O-])cc2)c(O)cc1OC,95.0*,6.3
Cc1ccc(S(=O)(=O)Nc2cccc3ccc(C)nc23)cc1,0.9,-8.5
CC(C)CCNC(=O)C1(C)CCC(=O)N1CCCN1CCN(c2cccc(Cl)c2)CC1 (centres undefined),22.0,1.4
O=C(Cc1ccc(Cl)cc1)Nc1ccccc1NC(=O)Cc1ccc(Cl)cc1,-5.3,3.0
COc1cc(/C=C(\C#N)c2nc3ccc(C)cc3[nH]2)ccc1OCC#N,70.3*,-4.5
Cc1cccc(N2CCN(C/C=C/c3ccccc3[N+](=O)[O-])CC2)c1C,65.7*,-5.5
CCCc1nc2c(c(=O)n1CC(=O)Nc1ccc(F)cc1)CCN(Cc1ccccc1)C2,27.8,-4.4
COc1ccccc1CC(=O)N1CCC2(C1)NCc1ccccc1NC2=NC(C)(C)C (centres undefined),46.6,-5.1
Oc1c(Cl)cc(Cl)cc1C=NN=Cc1cc(Cl)cc(Cl)c1O,nt,0.9
